Consider 35 molecules from PubChem BioAssay (NCATS).

Each structure is given as a SMILES string. Results filed as inconclusive are left out. A number with no mark means an inactive call. Activity calls are given as the source filed them. Calls come from the whole dose curve; as a rule, active = well fitted curve in the direction sought with a large enough effect; inconclusive = small, poorly fitted or top-dose-only effect, or another doubt; inactive = no such curve, though single readings can be large; an effect the other way counts as inactive or inconclusive.
Note: nearly all actives have a fitted effect of over 70% in size.

In one assay the target is Luciferin 4-monooxygenase (Photinus pyralis) (UniProt P08659). In words: Biochemical firefly luciferase enzyme assay for NPC (AID 624030).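 Note: purified P. pyralis luciferase at 10 nM with luciferin and ATP substrate; 0% = DMSO and -100% = full luciferase inhibition by PTC124 control.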 The settings on record: purified P. pyralis luciferase, luminescence, 5 min; series mostly up to 58.6 µM; activity change, negative = inhibition: at the top concentration. The essentials: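 Counter-screen for direct inhibition of the luciferase enzyme by approved-drug library compounds, run at 10 nM enzyme in 50 mM Tris acetate (final). Luminescence was read within 5 min of enzyme-buffer addition and normalized to PTC124 versus DMSO (0%).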
Chain of Luciferin 4-monooxygenase (Photinus pyralis) (P08659 whole entry, looked up): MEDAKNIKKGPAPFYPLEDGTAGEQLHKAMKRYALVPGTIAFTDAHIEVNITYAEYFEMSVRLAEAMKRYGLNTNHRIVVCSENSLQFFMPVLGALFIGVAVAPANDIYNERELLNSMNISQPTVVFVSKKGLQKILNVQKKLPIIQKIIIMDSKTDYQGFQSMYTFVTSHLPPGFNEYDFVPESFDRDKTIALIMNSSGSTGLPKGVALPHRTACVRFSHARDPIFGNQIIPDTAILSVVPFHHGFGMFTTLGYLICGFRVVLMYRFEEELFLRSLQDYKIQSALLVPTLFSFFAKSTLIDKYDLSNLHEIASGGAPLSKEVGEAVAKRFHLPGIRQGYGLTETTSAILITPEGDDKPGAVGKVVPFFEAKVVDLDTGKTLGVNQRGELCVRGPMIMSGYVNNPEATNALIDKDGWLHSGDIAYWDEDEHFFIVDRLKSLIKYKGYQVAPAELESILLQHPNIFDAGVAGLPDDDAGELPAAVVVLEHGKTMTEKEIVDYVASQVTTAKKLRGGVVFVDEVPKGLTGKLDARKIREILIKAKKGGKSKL
Regarding `COc1ccc(CCN2CCC(Nc3nc4ccccc4n3Cc3ccc(F)cc3)CC2)cc1`, the “activity change, negative = inhibition” value is 20.1%.

For `CCN1CCC[C@H]1CNC(=O)c1c(OC)ccc(Br)c1OC`, the “activity change, negative = inhibition” value is -2.27%.

Turning to `Cc1ccc(C(=O)C(C)CN2CCCCC2)cc1` (stereo not given), the “activity change, negative = inhibition” value was 19.8%.

With `CC(C)NC[C@@H](O)COc1cccc2ccccc12`, the “activity change, negative = inhibition” value was 4.39%.

In the case of `COc1ccc(C2C(=O)c3ccccc3C2=O)cc1`, the “activity change, negative = inhibition” value is -1.85%.

As for `CCCN1CCCC[C@H]1C(=O)Nc1c(C)cccc1C`, the “activity change, negative = inhibition” value was -0.718%.

Regarding `C[C@H]1[C@H](NC(=O)/C(=N/OC(C)(C)C(=O)O)c2csc(N)n2)C(=O)N1S(=O)(=O)O` (stereo in doubt), the “activity change, negative = inhibition” value was 3.34% [at 24.9 µM].

For `Clc1ccc2c(c1)CCc1cccnc1C2=C1CCNCC1`, the “activity change, negative = inhibition” value was 7.86%.

As for `CC(O)(P(=O)(O)O)P(=O)(O)O`, the “activity change, negative = inhibition” value is 6.62%.

`CCOc1ccc(Cc2nccc3cc(OCC)c(OCC)cc23)cc1OCC`: the “activity change, negative = inhibition” value was -0.365% [at 24.9 µM].

As for `CN(C(=O)CN(CCO)CC(=O)N(C)C(C)(C)Cc1ccccc1)C(C)(C)Cc1ccccc1`, the “activity change, negative = inhibition” value was 0.534% [at 24.9 µM].

On to `Cc1onc(-c2c(Cl)cccc2Cl)c1C(=O)N[C@@H]1C(=O)N2[C@@H]1SC(C)(C)[C@@H]2C(=O)O`, for which the “activity change, negative = inhibition” value is -7.3%.

Take `CC(C)N=C(N)/N=C(\N)Nc1ccc(Cl)cc1`: the “activity change, negative = inhibition” value was 5.13% [at 24.9 µM].

Take `CC(C)(C)CC(C)(C)c1ccc(O)c(Cc2ccc(Cl)cc2Cl)c1`: the “activity change, negative = inhibition” value is 0.519%.

With `CO/N=C1\CN(c2nc3c(cc2F)c(=O)c(C(=O)O)cn3C2CC2)CC1CN` (stereo not given), the “activity change, negative = inhibition” value is 9.41%.

As to `CNCCC(Oc1ccccc1C)c1ccccc1` (stereo not given), the “activity change, negative = inhibition” value is -0.0559%.

Consider `COc1cc2c(cc1OC)C(=O)C(CC1CCN(Cc3ccccc3)CC1)C2` (stereo not given), for which the “activity change, negative = inhibition” value was 5.18%.

On to `NCCCC[C@H](N[C@@H](CCc1ccccc1)C(=O)O)C(=O)N1CCC[C@H]1C(=O)O`, for which the “activity change, negative = inhibition” value was 2.4% [at 24.9 µM].

Take `CC(C)COC(=O)OCN1C(=O)CN(CCN2CC(=O)N(COC(=O)OCC(C)C)C(=O)C2)CC1=O`: the “activity change, negative = inhibition” value is 2.7%.

Regarding `COC(=O)[C@H]1[C@H]2C[C@H]3c4[nH]c5ccccc5c4CCN3C[C@H]2CC[C@@H]1O`, the “activity change, negative = inhibition” value is 0.881%.

In the case of `COc1cccc(CCc2ccccc2OCC(CN(C)C)OC(=O)CCC(=O)O)c1` (stereo not given), the “activity change, negative = inhibition” value is 5.08%.

For `CCN(CCCc1ccccc1)CCCc1ccccc1`, the “activity change, negative = inhibition” value was -7.84% [at 24.9 µM].

Regarding `Cc1cccc(C)c1NC(=O)CN1CCN(CCCC(c2ccc(F)cc2)c2ccc(F)cc2)CC1`, the “activity change, negative = inhibition” value is 3.78% [at 24.9 µM].

For the molecule `CCCOC(C(=O)OC1CCN(C)CC1)(c1ccccc1)c1ccccc1`, the “activity change, negative = inhibition” value is 10.1%.

`O=S1(=O)c2cccc3cccc(c23)N1CCCN1CCN(c2ccc(F)cc2)CC1`: the “activity change, negative = inhibition” value is 1.93%.

For `CCCCCCCCCCCCCCCC[N+](C)(C)CC`, the “activity change, negative = inhibition” value is 6%.

As for `O=C1OCCN1/N=C/c1ccc([N+](=O)[O-])o1`, the “activity change, negative = inhibition” value is 0.0423%.

On to `CCCCCCC[N+](CC)(CC)CCCCc1ccc(Cl)cc1`, for which the “activity change, negative = inhibition” value is 5.37% [at 24.9 µM].

For the molecule `Oc1ccc(Cl)cc1Sc1cc(Cl)ccc1O`, the “activity change, negative = inhibition” value was -16%.

In the case of `COc1cc2c(cc1OC)C(C(C(=O)N(CCc1ccc(OC)c(OC)c1OC)CCc1ccc(OC)c(OC)c1OC)c1ccccc1)=NCC2` (stereo not given), the “activity change, negative = inhibition” value was -2.38%.

With `CCCCOc1ccc(OCCCN2CCOCC2)cc1`, the “activity change, negative = inhibition” value is -0.155% [at 24.9 µM].

As to `COC(=O)CCc1ccc(OCC(O)CNC(C)C)cc1` (stereo not given), the “activity change, negative = inhibition” value was 1.37%.

Turning to `COC(=O)C1=C(C)NC(C)=C(C(=O)O[C@@H]2CCCN(Cc3ccccc3)C2)[C@@H]1c1cccc([N+](=O)[O-])c1`, the “activity change, negative = inhibition” value was -1.36%.

On to `CC(C)(C)CC(C)(C)c1ccc(OCCOCC[N+](C)(C)Cc2ccccc2)cc1`, for which the “activity change, negative = inhibition” value was 13.4%.

Test system in another assay: not listed separately
Kind of assay: S16 Schwann cell viability assay (CellTiter-Glo assay) (AID 624031).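 For activity change, negative = cytotoxicity: native untransfected S16 rat Schwann cells; cellular ATP luminescence as a viability measure; plate controls were DMSO-treated cells for no effect and cell-free wells for full effect.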 Note: potency is the fitted concentration of half-maximal effect. The settings on record: S16 rat Schwann cells viability, 24 h; series mostly up to 57.5 µM; activity change, negative = cytotoxicity: at the top concentration. Summed up:
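Parental S16 cells, 24 h compound, 37 °C. ATP-luminescence viability; DMSO = 0% activity, empty wells as reference; curves classified by fit quality and efficacy.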
For `COc1ccc(CCN2CCC(Nc3nc4ccccc4n3Cc3ccc(F)cc3)CC2)cc1`, the Potency is 16.1 µM (active).

Turning to `CCN1CCC[C@H]1CNC(=O)c1c(OC)ccc(Br)c1OC`, the “activity change, negative = cytotoxicity” value is -7.03%.

On to `Cc1ccc(C(=O)C(C)CN2CCCCC2)cc1` (stereo not given), for which the “activity change, negative = cytotoxicity” value is -1.82%.

As for `CC(C)NC[C@@H](O)COc1cccc2ccccc12`, the “activity change, negative = cytotoxicity” value is -25.5%.

For `COc1ccc(C2C(=O)c3ccccc3C2=O)cc1`, the “activity change, negative = cytotoxicity” value was 3.24%.

Consider `CCCN1CCCC[C@H]1C(=O)Nc1c(C)cccc1C`, for which the “activity change, negative = cytotoxicity” value is 4.27%.

As to `C[C@H]1[C@H](NC(=O)/C(=N/OC(C)(C)C(=O)O)c2csc(N)n2)C(=O)N1S(=O)(=O)O` (stereo in doubt), the “activity change, negative = cytotoxicity” value was -1.71% [at 25.7 µM].

`CC(O)(P(=O)(O)O)P(=O)(O)O`: the “activity change, negative = cytotoxicity” value was 8.18%.

For `CCOc1ccc(Cc2nccc3cc(OCC)c(OCC)cc23)cc1OCC`, the “activity change, negative = cytotoxicity” value was -10.3% [at 25.7 µM].

As for `CN(C(=O)CN(CCO)CC(=O)N(C)C(C)(C)Cc1ccccc1)C(C)(C)Cc1ccccc1`, the “activity change, negative = cytotoxicity” value is 0.226% [at 25.7 µM].

Consider `CC(C)N=C(N)/N=C(\N)Nc1ccc(Cl)cc1`, for which the “activity change, negative = cytotoxicity” value is -27.2% [at 25.7 µM].

`CO/N=C1\CN(c2nc3c(cc2F)c(=O)c(C(=O)O)cn3C2CC2)CC1CN` (stereo not given): the “activity change, negative = cytotoxicity” value was 3.87%.

As for `NCCCC[C@H](N[C@@H](CCc1ccccc1)C(=O)O)C(=O)N1CCC[C@H]1C(=O)O`, the “activity change, negative = cytotoxicity” value is 0.93% [at 25.7 µM].

For the molecule `CC(C)COC(=O)OCN1C(=O)CN(CCN2CC(=O)N(COC(=O)OCC(C)C)C(=O)C2)CC1=O`, the “activity change, negative = cytotoxicity” value was -4.56%.

Consider `COC(=O)[C@H]1[C@H]2C[C@H]3c4[nH]c5ccccc5c4CCN3C[C@H]2CC[C@@H]1O`, for which the “activity change, negative = cytotoxicity” value is -0.0273%.

Regarding `C[C@]12CC[C@@H]3c4ccc(O)cc4CC[C@H]3[C@@H]1CC[C@@H]2O`, the “activity change, negative = cytotoxicity” value is -7.44%.

Take `CCN(CCCc1ccccc1)CCCc1ccccc1`: the “activity change, negative = cytotoxicity” value is 3.88% [at 25.7 µM].

With `CCCOC(C(=O)OC1CCN(C)CC1)(c1ccccc1)c1ccccc1`, the “activity change, negative = cytotoxicity” value was -5.17%.

For `O=S1(=O)c2cccc3cccc(c23)N1CCCN1CCN(c2ccc(F)cc2)CC1`, the “activity change, negative = cytotoxicity” value was -29.8%.

As for `CCCCCCCCCCCCCCCC[N+](C)(C)CC`, the Potency was 32.2 µM (active).

With `O=C1OCCN1/N=C/c1ccc([N+](=O)[O-])o1`, the “activity change, negative = cytotoxicity” value is -2.01%.

Take `CCCCCCC[N+](CC)(CC)CCCCc1ccc(Cl)cc1`: the “activity change, negative = cytotoxicity” value was -19.5% [at 25.7 µM].

For `Oc1ccc(Cl)cc1Sc1cc(Cl)ccc1O`, the “activity change, negative = cytotoxicity” value is -1.07%.

Regarding `COc1cc2c(cc1OC)C(C(C(=O)N(CCc1ccc(OC)c(OC)c1OC)CCc1ccc(OC)c(OC)c1OC)c1ccccc1)=NCC2` (stereo not given), the “activity change, negative = cytotoxicity” value is 0.676%.

For `CCCCOc1ccc(OCCCN2CCOCC2)cc1`, the “activity change, negative = cytotoxicity” value was -2.65% [at 25.7 µM].

Consider `CC(C)(C)CC(C)(C)c1ccc(OCCOCC[N+](C)(C)Cc2ccccc2)cc1`, for which the Potency is 32.2 µM (active).
